# An excerpt weighted towards active compounds, which were near 2.8% of everything screened.
# KDM5B inh = KDM5B demethylase inhibition | KDM5B demethylase, FDH-coupled NADH fluorescence (FDH is formaldehyde dehydrogenase) | Q9UGL1 | Potency, µM (titrated, usually from 57.7 µM), most hits filed as inhibitors | actives 2.6% (n = 220,000) | AID 1347165; note: potency is the fitted concentration of half-maximal effect; 0% is about no effect; nearly all actives have a fitted effect of over 70% in size
#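 Coupled FDH/NAD⁺ fluorescence readout. KDM5BΔAP 200 nM final; compound titration, 10 min RT preincubation; substrate mix 12.5 µM H3K4me3, 25 µM 2-OG, 50 µM Fe(II), 100 µM ascorbate, 0.25 mM NAD⁺, 0.25 U/mL FDH; ΔRFU over 30 min.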
# IP6K1 inhibitor = inhibitors of human IP6K1 | Q92551 | IP6K1 kinase, ADP-Glo luminescence, 2 h; active compounds read low | activity change, % (series mostly up to about 58 µM) | actives 0.81% (n = 140,000); in the data active = activity change below about -25%; note: % is set by controls: 0 for no effect and ±100 for the full control effect
#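 ADP-Glo luminescence measures ADP made by human IP6K1 during a 2 h RT reaction with ATP/IP6 (mix at 1.3 mM/130 uM); top library doses 57.5 and 19.1 uM final.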
# IP6K1 inh cnf = human IP6K1 inhibition, confirmatory; shares compounds with IP6K1 inhibitor; recombinant IP6K1 kinase, ADP-Glo luminescence, 2 h; Potency, µM (highest dose often 49 µM), inactives show at the top dose activity change, negative = inhibition, hits mostly inhibitors; actives 13% (n = 1,200); AID 1645852; note: potency is the fitted concentration of half-maximal effect; % is set by controls: 0 for no effect and ±100 for the full control effect; nearly all actives have a fitted effect of over 65% in size
# The depositor's hits bear a star; i = inactive; ? = inconclusive; . = no result given. Unless noted, calls come from the whole dose curve; as a rule, active = well fitted inhibition curve with a large enough effect; inconclusive = small, poorly fitted or top-dose-only effect; inactive = no such curve, though single readings can be large or run the other way.
SMILES,KDM5B inh,IP6K1 inhibitor,IP6K1 inh cnf
COc1ncccc1-c1cnc2[nH]cc(CC(=O)Nc3cccnc3)c2c1,?,-8.1,.
NC(=O)Cc1c[nH]c2ncc(-c3ccc4c(c3)OCO4)cc12,35.5µM*,-47.0*,14.9µM*
COc1ccc(-c2ccc3c(c2)C(=O)N2CC[C@H](NC(=O)c4cccs4)[C@H]2C(=O)N3)cc1,?,-8.0,.
CC(C)(C)NC(=O)c1cc(F)ccc1I,i,.,.
O=C(Nc1ccc(Cl)cc1)c1cc(-c2ccc[nH]2)n[nH]1,i,16.5,-0.3%
COc1ccc(CC(=O)OCC(=O)Nc2ccccc2OC(F)F)cc1OC,i,.,.
O=C(Cc1c[nH]c2ncc(-c3ccc(F)c(Cl)c3)cc12)NCc1cccnc1,31.6µM*,-26.2*,?
Nc1cccn2nc(-c3cccnc3)nc12,?,3.5,.
c1ccc(Nc2cc3c(cn2)NCCN(Cc2ccc4[nH]ccc4c2)C3)cc1,31.6µM*,-29.7*,-9.8%
Cc1cc2c(C(C)C)c(O)c(O)c(C=O)c2c(O)c1-c1c(C)cc2c(C(C)C)c(O)c(O)c(C=O)c2c1O,.,-59.5*,?
CCOc1ccc(NC(=O)c2cc(-c3ccc[nH]3)n[nH]2)cc1,i,15.1,-4.0%
CN(C)CCNc1nc2c(c(=O)[nH]c(=O)n2C)n1Cc1cccc2ccccc12,i,.,.
O=C(O)/C=C/c1ccc(F)cc1F,i,.,.
COc1cccc(-c2nc3cc4c(cc3cc2CN2CCCOCC2)OCO4)c1OC,28.2µM*,-34.7*,-18.9%
COCCNc1nc(NCc2cccc(Cl)c2)c2cnn(C)c2n1,?,-39.1*,-6.7%
COc1c(C)cccc1C(=O)Nc1ccc(O)c(-c2nc3ccccc3o2)c1,i,.,.
Cc1noc2c(NCCN(C)C)cc(-c3ccc(F)cc3)nc12,i,5.1,.
CC(C)(C)CC(=O)N1CC[C@@H](CC(=O)O)[C@@H](CCN2CCN(c3ccccn3)CC2)C1,?,6.4,.
COc1ccc([C@H]2C[C@@H](O)[C@@H](O)[C@@H]2NC(=O)C2CCCC2)cc1,i,-0.2,.
COc1cccc(CCC(=O)NCc2nnc3ccc(-c4ccccc4)nn23)c1,i,5.5,.
Cc1ccc(NC(=O)c2cc(-c3ccc[nH]3)n[nH]2)cc1,i,3.5,-19.7%
Cc1cccc(-c2c3c(nc4sc5c(c24)CCC(C)C5)C(C)CCC3)c1 (stereo not drawn),i,.,.
CCCN1CCN(C(=O)C2CCc3ncc(-c4ccsc4)n3C2)CC1 (stereo not drawn),?,8.0,.
CN1C[C@H](O)C[C@H]1c1nnc2n1CCN(S(=O)(=O)c1ccc(F)cc1)CC2,i,-0.6,.
Cn1c(=O)c2c(n3c4ccccc4nc13)NC(=O)CC2c1ccccc1F (stereo not drawn),?,-28.0*,-19.6%
SMILES,KDM5B inh,IP6K1 inhibitor,IP6K1 inh cnf
Cc1nn2c(=O)cc(COC(=O)c3ccc(F)cc3)nc2s1,i,-27.2*,-13.2%
Cc1ccn2c(Nc3ccc4c(c3)OCCO4)c(-c3cccs3)nc2c1,?,-27.0*,-15.8%
O=C(NC1CCN(c2ccc3nnc(C4CC4)n3n2)C1)c1ccc2c(c1)OCO2 (stereo not drawn),.,24.1,.
CCCCC(=O)N1CCC2(CC1)SCC(=O)N2c1ccc(OC)cc1,?,3.6,.
O=C1/C(=C/c2ccc(Cl)c(Cl)c2)CCc2ccccc21,i,.,.
CC(=O)c1ccc(-c2ccc(C(=O)OC(C)C#N)o2)cc1 (stereo not drawn),i,.,.
N#Cc1cccc(NC(=O)c2cc3c(s2)-c2ccc(Cl)cc2SC3)c1,?,-49.7*,-25.6%
COc1ccc(C(=O)N[C@@H]2CN(Cc3cccnc3)C[C@H]2CN(C)C)c(OC)c1,?,13.6,.
COc1ccc(-c2nnc3ccc(NCCc4ccccc4)nn23)nc1,i,-19.0,.
Cn1c(=O)c2c(nc(N3CCCC3)n2CC(=O)O)n(C)c1=O,i,.,.
Cc1ccc(NC(=O)c2cnc3ccccc3n2)cc1F,i,.,.
CCNC(=O)N1[C@@H](c2ccccc2)[C@@H](C(=O)OCC)C[C@]12CCCCN(CCOC)C2=O,.,-1.6,.
CCc1nncn1C1CCN(C(=O)c2cc(-c3cccs3)[nH]n2)C1 (stereo not drawn),?,12.4,.
CCOc1ccc(CNC(=O)CCS(=O)(=O)c2cc3c4c(c2)CCN4C(=O)CC3)cc1OC,i,-27.8*,13.2%
CCc1ccc(NC(=O)c2cc(-c3ccc[nH]3)n[nH]2)cc1,i,-3.1,.
CC(C)(C)C(=O)N1CCC(NC(=O)c2cc3ccccc3oc2=O)CC1,i,.,.
Cc1ccc2c(CN(C)CCOc3ccc(F)cc3)cc(=O)oc2c1,i,.,.
CCN1CCN(Cc2ccc(NC(=O)c3ccc(C)c(/C=C/c4cnc5[nH]ccc5c4OC)c3)cc2C(F)(F)F)CC1,.,-39.3*,4.61µM*
CCc1nn(-c2ccc(OC)cc2)c(Oc2ccccc2F)c1CCC(=O)NC(C)C,i,-6.2,.
COc1ccc(-c2nc(C)nc3c2CN(C(C)=O)CC3)cc1,?,12.0,.
CC#C[C@@H](CC(=O)O)c1ccc(OCc2cccc(-c3ccc(C(F)(F)F)cc3)c2)cc1,.,-28.3*,?
O=C(c1ccc[nH]c1=O)N1CCC(n2cc(-c3nc(-c4ccccc4)no3)nn2)CC1,i,0.4,.
O=S(=O)(NC1CCN(c2ccc3nnc(-c4ccccc4)n3n2)CC1)c1cccs1,.,-26.7*,?
Cc1cccc(NC(=O)Cn2ccn3nc4c(c3c2=O)CCCC4)c1,?,17.8,.
CN1[C@@H](CCC(=O)N2CCc3ccccc32)CNC(=O)[C@@H]2[C@H]1CCN2Cc1cccs1,i,4.1,.
SMILES,KDM5B inh,IP6K1 inhibitor,IP6K1 inh cnf
COc1ccc(NC(=O)C2CCN(C(=O)c3ncn4c3COC(c3ccccc3)C4)CC2)cc1 (stereo not drawn),i,-30.5*,-12.6%
Cc1ccc(C(=O)Nc2ccc(CN3CCN(C)CC3)c(C(F)(F)F)c2)cc1C#Cc1cnc2[nH]ncc2c1,.,-60.6*,7.31µM*
Cc1cc(Nc2nc(NC(C)c3ccc(F)cc3)c(C#N)cc2F)n[nH]1 (stereo not drawn),.,.,-9.0%
O=C(Cc1[nH]nc2ccccc12)N[C@H](c1ccc2c(c1)CCO2)C1CC(O)C1 (stereo partly drawn),i,-35.9*,-7.5%
CCc1nc2c(=O)n(CC(=O)NC(C)c3ccccc3)nc(C)c2s1 (stereo not drawn),i,17.6,.
CC(C)Cc1noc(-c2ccc(N3CCC(O)CC3)nc2)n1,?,10.9,.
Clc1ccccc1C1Cn2cnc(-c3nc(-c4ccncc4)no3)c2CO1 (stereo not drawn),i,10.8,.
COc1ccc(NC(=O)Cc2c(Cl)cccc2Cl)cc1S(N)(=O)=O,i,.,.
Cc1ccc(CCNC(=O)c2cc3c(N4CCCC4)nc(C)cn3n2)cc1,i,-6.7,.
Cc1ccccc1S(=O)(=O)N1CCCC(CCC(=O)NC2CCCCCC2)C1 (stereo not drawn),?,9.2,.
CC(C)(Oc1nn(CCN2CCOCC2)c2ccccc12)C(=O)NCCc1ccccc1,i,8.6,.
CCOc1ccc(NC(=O)c2nc(S(=O)(=O)Cc3ccccc3F)ncc2Cl)cc1,?,-5.9,.
CC(=O)c1ccc(OCc2ccccc2)cc1C,i,.,.
COc1ccc(NC(=O)C(C)(C)Oc2nn(C(C)C)c3ccc(CN4CCOCC4)cc23)cc1,?,-5.5,.

# Screening results from PubChem BioAssay.
